Only some compounds are listed: those with a hit (about 2.2% of all), similar ones and a draw of the others.
Nrf2 ARE act: qHTS of Nrf2 Activators; Potency, µM (titrated, usually from 46.1 µM), without a hit: at the top dose activation, usual class: activators; 410,000 tested, 0.31% active; AID 624171, 2012; AREc32 ARE-luciferase reporter (MCF7-derived line), luminescence, 24 h; also: % of control where 0% means no effect; nearly all actives have a fitted effect of over 65% in size
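Cells of the AREc32 ARE-luciferase line are plated in OPTI-MEM containing 5% FBS and left overnight at 37 deg C. Compounds are pinned in, incubation continues 24 hr, and firefly luciferase signal is then measured.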
A549 tox: Nrf2 qHTS screen for inhibitors: counterscreen for cytotoxicity | AID 504648, 2011 | A549 ARE-Fluc cells, CellTiter-Fluor viability, 18-24 h | 390,000 tested, 0.16% active | Potency, µM (series often up to 46 µM), for the others: at the top dose activity change, negative = cytotoxicity, usual class: inhibitors; also: % is scaled to controls: 0 for no effect and ±100 for the full control effect
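A549 ARE_Fluc cells in 5% FBS OPTI-MEM were exposed to compounds in concentration-response for 18-24 h at 37 deg C. Viability was read by CellTiter-Fluor fluorescence (Ex 405/Em 525) after 30 min, before the luciferase read.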
Pin1 inhibitor: qHTS Assay to Find Inhibitors of Pin1; Peptidyl-prolyl cis-trans isomerase NIMA-interacting 1 (Homo sapiens), Q13526; Pin1 FP peptide displacement, HiFluor488, 10 min; Potency, µM (top dose mostly 115 µM), for the others: top-dose activity, negative = inhibition, usual class: inhibitors; 390,000 tested, 0.009% active; AID 504891, 2011; active = well fitted inhibition curve with a large enough effect in the polarisation, with a control signal flat, not every such curve was filed as active; inconclusive = small, poorly fitted or top-dose-only effect, or effect the other way, or a change in a side signal; inactive = no such curve, though single readings can be large or run the other way; the % refers to the polarisation; also: % is scaled to controls: 0 for no effect and ±100 for the full control effect
Target sequence (Q13526 whole entry, looked up): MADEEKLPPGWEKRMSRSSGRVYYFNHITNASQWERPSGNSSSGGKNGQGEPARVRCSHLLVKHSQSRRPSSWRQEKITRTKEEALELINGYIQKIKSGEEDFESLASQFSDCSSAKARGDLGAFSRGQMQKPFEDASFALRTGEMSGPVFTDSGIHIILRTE
Nrf2 block: Nrf2 qHTS screen for inhibitors; Potency, µM (titrated, usually from 46 µM), for the others: top-dose activity change, negative = inhibition, actives largely listed as inhibitors; AID 504444, 2011; 360,000 tested, 2.1% active; A549 ARE-Fluc reporter, luciferase luminescence, 18-24 h; also: % is scaled to controls: 0 for no effect and ±100 for the full control effect; nearly all actives have a fitted effect of over 60% in size
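A549 ARE_Fluc cells (5000/well, 5% FBS OPTI-MEM) pre-incubated 2 h, then treated with compounds 18-24 h at 37C/5% CO2 in concentration-response. CellTiter-Fluor viability read first; BugLite luciferase luminescence after 15 min at room temperature gives Nrf2 activity.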
* hit, by the source's call; ? = inconclusive; nt = no result given; [ ] = remark or other dose. Unless noted, calls follow the shape of the dose curve; as a rule, active = well fitted curve in the direction sought with a large enough effect; inconclusive = small, poorly fitted or top-dose-only effect, or another doubt; inactive = no such curve, though single readings can be large; an effect the other way counts as inactive or inconclusive. Potency is read from the fitted curve at half-maximal effect.

SMILES | Nrf2 ARE act | A549 tox | Pin1 inhibitor | Nrf2 block
COc1ccc(Br)cc1[C@H]1[C@H]2C=CC[C@@H](C)[C@@H]2C(=O)N1Cc1ccccc1 | -1% | -17% | -2% | 21µM*
CCOC(=O)N1CCN(S(=O)(=O)c2ccc(C(=O)NNc3nc4cc(C)cc(C)c4s3)cc2)CC1 | 0% | ? | -7% | 3.7µM*
CC(C)(C)OC(=O)NCCCCCNC(=O)c1[nH]cnc1C(=O)NC1CCN(C(=O)OC(C)(C)C)CC1 | 5% | -12% | -5% | 21µM*
Clc1ccsc1-c1ccnc(-n2cccc2)n1 | 10µM* | 8% | 3% | ?
O=C(NNC(=O)C(c1ccccc1)c1ccccc1)c1ccccn1 | 13% | ? | ? | 15µM*
COc1ccccc1/C=C(\C#N)c1nc(-c2cc3ccccc3oc2=O)cs1 | 22% | -1% | ? | 0%
COC(=O)c1scc(C)c1NC(=O)Nc1ccccc1 | 5% | -7% | -1% | nt
O=C(NCc1ccccc1Cl)c1ccc(CS(=O)(=O)c2ccccc2)o1 | 2% | 2% | -1% | 11%
CC1(C)CC[C@]2(C(=O)n3ccnc3)CC[C@]3(C)[C@H](C(=O)C=C4[C@@]5(C)C=C(C#N)C(=O)C(C)(C)[C@@H]5CC[C@]43C)[C@@H]2C1 | 1.1µM* | 6.5µM* | nt | 5.8µM*
O=C(c1ccccc1)c1cccc(NC(=O)c2ccco2)c1 | 6% | -7% | 5% | 7%
Cc1cccc(NC(=O)c2cccc(S(=O)(=O)N(C)c3ccccc3)c2)n1 | 10% | ? | 2% | 15µM*
CC[C@H](C)C1OC(=O)[C@@H](C)[C@@H](CC)NC(=O)[C@H](C)N(C)C(=O)C(C)(C)C(=O)C(C)NC(=O)[C@H](Cc2ccc(OC)cc2)N(C)C(=O)[C@H](C(C)C)N(C)C(=O)CNC(=O)[C@H](CC(C)C)N(C)C(=O)CNC1=O (stereo partly drawn) | -2% | nt | nt | nt
O=C(NCCc1ccccc1Cl)c1ccc2c(=O)n(-c3ccccc3)c(=O)[nH]c2c1 | 4% | 3% | -2% | 0%[9.27 µM]
COc1ccc(CNc2ccccc2C(=O)NCc2ccccc2)cc1COc1ccc(NC(C)=O)cc1 | nt | -1% | 47% | ?
C[n+]1c2n(c3ccccc31)N=C(c1cc(C(C)(C)C)c(O)c(C(C)(C)C)c1)CS2 | -2% | ? | 2% | 18µM*
Cc1ccc(-c2ccc(S(=O)(=O)Nc3cccnc3)cc2)cc1 | 3% | 0% | 33% | 12µM*
CCOC(=O)c1sc(=S)n(C)c1NC(=O)c1ccc(F)cc1 | 0% | -4% | -3% | 23µM*
O=C1c2ccc3c4c(ccc(c24)C(=O)N1CCCCO)C(=O)N(CCCCO)C3=O | -2% | 18µM* | ? | ?
CCN(Cc1ccccc1)C(=O)Cn1c(=O)n(-c2ccc(F)c(Cl)c2)c(=O)c2sc3ccccc3c21 | 0% | -18% | -5% | 3%
O=C(c1ccccc1)N1CCN(c2nc(-c3ccc(Br)cc3)cs2)CC1 | nt | nt | 13% | nt
Cc1csc2c(=O)sc(NC(=O)c3ccc(F)cc3)nc12 | ? | 1% | 10% | 5%
Cc1ccc2c(c1)N(C(=O)CCC(=O)NCc1cccc(F)c1)CC(C)O2 (stereo not drawn) | 0% | 3% | 9% | -12%
COc1cccc(-n2c(-c3ccco3)nc3c(cnn3-c3ccc(Cl)cc3)c2=O)c1 | 1% | 2% | 19% | ?
Cc1ccc(-c2cc(-c3ccccc3)c3c(N)c(S(C)(=O)=O)sc3n2)cc1 | 2% | 11% | 39% | 13µM*
COc1ccc(NC(=O)CCc2c(C)nc3nc(CNC(=O)OC(C)(C)C)nn3c2C)cc1OC | 1% | -4% | -1% | -6%
SMILES | Nrf2 ARE act | A549 tox | Pin1 inhibitor | Nrf2 block
CCCCCCn1c2c(c(=N)c3c1CCC3)CCC2 | 4% | -6% | -2% | 15µM*
O=C(Nc1cccc(C(F)(F)F)c1)C1CCN(S(=O)(=O)c2cccc3nsnc23)CC1 | 8% | -4% | -5% | 21µM*
CCCC(=O)NC(c1cccs1)c1cc([N+](=O)[O-])c2cccnc2c1O (stereo not drawn) | 0% | ? | 5% | 21µM*
CCCN1CNc2c(c(=O)[nH]c(=S)n2CCc2cc(Cl)ccc2Cl)C1 | nt | 14% | -3% | 1%
CCOCCOC(=O)c1[nH]c2c(c1C)C(=O)CC(c1cc(OC)c(OC)c(OC)c1)C2 (stereo not drawn) | 1% | -8% | 0% | 23µM*
CCCNC(=O)c1ccc(-n2c(-c3ccccc3)cc3c2CCC(C)C3)cc1 (stereo not drawn) | 11µM* | -15% | 6% | ?
O=C(CSc1nc(-c2ccccc2)nc2c1Cc1ccccc1O2)N1CCCCC1 | ? | 0% | -1% | 0%

From PubChem
